Experiment [1] can be described thus: ATG_M_06_XSP2: Attagene TRANS-FACTORIAL Multi-Species (XSP2) HepG2 Assay for M06 Transcription Factor (Internal Marker) (AID 2283811).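 Also: internal background marker reporter mRNA measured by RT-PCR and capillary electrophoresis; hits are increases in signal above the DMSO baseline.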 The method in brief:
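Internal-marker reporter transcript, quantified by RT-PCR, 6-FAM labelling, HpaI digestion and capillary electrophoresis, 24 hours after dosing transfected HepG2 cells with 3 nM 6-alpha-fluorotestosterone and 1.5 nM norgestrel present; DMSO baseline.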

The test system of experiment [2] is turtle Estrogen Receptor (ERa), gene 101933533. In words: ATG_trERa_XSP2: Attagene TRANS-FACTORIAL Multi-Species (XSP2) HepG2 Assay for turtle Estrogen Receptor (ERa) (AID 2283812).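 Also: actives raise reporter signal above DMSO so AC50 reflects agonist activity.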 The method in brief:
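Readout is reporter mRNA quantified by RT-PCR with capillary electrophoresis after 24 h compound exposure, increase relative to DMSO. Uses transiently transfected human HepG2 liver cells carrying a chimeric turtle ERa-Gal4 receptor driving GAL4-UAS reporters.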

Experiment [3] addresses Estrogen receptor beta (Homo sapiens) (UniProt Q92731). Briefly: ATG_hERb_XSP2: Attagene TRANS-FACTORIAL Multi-Species (XSP2) HepG2 Assay for human Estrogen Receptor (ERb) (AID 2283813).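 Also: actives raise reporter mRNA above DMSO so AC50 reflects agonist induction.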 The method in brief: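 Transient TRANS reporter system in HepG2: after 24 h of chemical, RNA is reverse-transcribed, reporter cDNA amplified, FAM-labelled and sized by capillary electrophoresis. Induction of the human ERb-Gal4 reporter is measured relative to DMSO.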

Experiment [4] deals with GAL4 Transcription Factor (Internal Marker), GAL4 (gene 855828) (UniProt P04386). In words: ATG_GAL4_XSP2: Attagene TRANS-FACTORIAL Multi-Species (XSP2) HepG2 Assay for GAL4 Transcription Factor (Internal Marker) (AID 2283814).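 Also: GAL4 reporter mRNA background control in MRTU transfected cells not a receptor target.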 The gist of the method:
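Background-control readout: gain-of-signal fitted against DMSO. After 24 h exposure of transfected HepG2 (MRTU, GAL4-UAS reporters; 3 nM 6-alpha-fluorotestosterone, 1.5 nM norgestrel present), transcripts quantified by RT-PCR and capillary electrophoresis fluorescence.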

The target of experiment [5] is zebrafish Estrogen Receptor (ER1), esr1 (gene 259252) (UniProt P57717). Briefly: ATG_zfER1_XSP2: Attagene TRANS-FACTORIAL Multi-Species (XSP2) HepG2 Assay for zebrafish Estrogen Receptor (ER1) (AID 2283816). The method in brief:
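After 24 h compound exposure, RNA from transfected HepG2 cells was reverse-transcribed and reporter transcripts resolved by capillary electrophoresis. The TRANS format reads exogenous zebrafish ER1-Gal4 chimera activity on GAL4-UAS elements; gain of signal against DMSO.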

In experiment [6] the target is chicken Estrogen Receptor (ERa), ESR1 (gene 396099) (UniProt P06212). In words: ATG_chERa_XSP2: Attagene TRANS-FACTORIAL Multi-Species (XSP2) HepG2 Assay for chicken Estrogen Receptor (ERa) (AID 2283817).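 Also: actives raise reporter signal above DMSO so AC50 reflects ER activation.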 The method in brief: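 Reporter mRNA induction read by RT-PCR, fluorescent labelling and capillary electrophoresis after 24 h exposure; positive-direction fit against DMSO baseline. HepG2 cells transfected with multiplexed GAL4-UAS units including chicken ERa chimera; medium contained 3 nM 6-alpha-fluorotestosterone plus 1.5 nM norgestrel.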
Chain of chicken Estrogen Receptor (ERa), ESR1 (gene 396099) (P06212 whole entry, looked up, the tested form may be a part): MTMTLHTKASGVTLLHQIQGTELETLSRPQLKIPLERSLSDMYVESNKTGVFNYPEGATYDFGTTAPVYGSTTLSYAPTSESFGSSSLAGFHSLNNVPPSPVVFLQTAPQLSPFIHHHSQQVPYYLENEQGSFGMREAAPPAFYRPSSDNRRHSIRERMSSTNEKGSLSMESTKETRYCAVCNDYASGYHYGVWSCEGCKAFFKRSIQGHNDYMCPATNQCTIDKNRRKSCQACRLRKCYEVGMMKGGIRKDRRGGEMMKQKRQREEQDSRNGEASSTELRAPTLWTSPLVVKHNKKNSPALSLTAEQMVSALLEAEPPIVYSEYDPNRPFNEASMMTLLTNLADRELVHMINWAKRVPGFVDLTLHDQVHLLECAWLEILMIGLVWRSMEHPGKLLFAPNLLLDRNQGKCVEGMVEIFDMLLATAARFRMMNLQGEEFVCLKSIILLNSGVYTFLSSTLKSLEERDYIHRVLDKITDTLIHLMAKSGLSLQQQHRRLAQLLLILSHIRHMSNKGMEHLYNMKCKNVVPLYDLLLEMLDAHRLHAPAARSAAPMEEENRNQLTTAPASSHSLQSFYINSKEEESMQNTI

The subject of experiment [7] is zebrafish Estrogen Receptor (ER2a), gene 317734. In words: ATG_zfER2a_XSP2: Attagene TRANS-FACTORIAL Multi-Species (XSP2) HepG2 Assay for zebrafish Estrogen Receptor (ER2a) (AID 2283818).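 Also: hits raise reporter mRNA so AC50 reflects activation of zebrafish ER2a.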 The gist of the method:
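Multiplexed trans-reporter readout: RT-PCR then capillary electrophoresis of reporter transcripts after 24 h compound treatment. Human HepG2 carries transfected zebrafish ER2a-Gal4 chimera; 3 nM 6-alpha-fluorotestosterone plus 1.5 nM norgestrel present. Induction scored against DMSO.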

In experiment [8] the test system is frog Estrogen Receptor (ER), gene 398734. Briefly: ATG_frER1_XSP2: Attagene TRANS-FACTORIAL Multi-Species (XSP2) HepG2 Assay for frog Estrogen Receptor (ER) (AID 2283821).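 Also: hits raise reporter mRNA above DMSO baseline so potency means agonist or activator.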 The gist of the method:
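HepG2 cells transiently transfected with multiplexed GAL4-UAS reporter units expressing chimeric NR-Gal4 proteins (TRANS format) were dosed for 24 h. Reporter mRNA was quantified by RT-PCR, FAM primer extension, HpaI digestion and capillary electrophoresis; gain of signal relative to DMSO.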

Experiment [9] has as its system zebrafish Estrogen Receptor (ER2b), gene 317733. In words: ATG_zfER2b_XSP2: Attagene TRANS-FACTORIAL Multi-Species (XSP2) HepG2 Assay for zebrafish Estrogen Receptor (ER2b) (AID 2283823).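 Also: fitted upward as reporter gain over DMSO so potency reflects activation.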 The method in brief:
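Transfect HepG2 with GAL4-UAS reporter constructs; dose chemicals, 24 h; isolate RNA, RT-PCR, FAM-label, HpaI digest; capillary electrophoresis. Gain-of-signal vs DMSO.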

The subject of experiment [10] is turtle Androgen Receptor (AR), gene 101947425. In words: ATG_trAR_XSP2: Attagene TRANS-FACTORIAL Multi-Species (XSP2) HepG2 Assay for turtle Androgen Receptor (AR) (AID 2283815). The method in brief: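 Reporter transcripts were quantified via RT-PCR and capillary electrophoresis and fitted upward against DMSO. Transiently transfected human HepG2 cells carrying NR-Gal4 chimeras were exposed 24 h, with 3 nM 6-alpha-fluorotestosterone plus 1.5 nM norgestrel added.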

The subject of experiment [11] is chicken Androgen Receptor (AR), gene 422165. Briefly: ATG_chAR_XSP2: Attagene TRANS-FACTORIAL Multi-Species (XSP2) HepG2 Assay for chicken Androgen Receptor (AR) (AID 2283819).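 Also: hits raise reporter mRNA above DMSO so potency is for activation.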 The gist of the method: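 Readout is reporter mRNA induction via RT-PCR/capillary electrophoresis after 24 h chemical exposure, positive direction relative to DMSO. Transiently transfected HepG2 express chimeric chicken AR–GAL4; AR stimulated by 3 nM 6-alpha-fluorotestosterone and 1.5 nM norgestrel.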

Experiment [12] has as its system frog Androgen Receptor (AR), gene 399456. Briefly: ATG_frAR_XSP2: Attagene TRANS-FACTORIAL Multi-Species (XSP2) HepG2 Assay for frog Androgen Receptor (AR) (AID 2283824).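 Also: reporter mRNA from GAL4-UAS units driven by Xenopus AR-Gal4 chimera; actives raise reporter signal above DMSO so AC50 reflects agonist-like induction.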 The gist of the method:
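Reporter transcript induction, read by RT-PCR with fluorescent capillary electrophoresis, in human liver HepG2 cells carrying an exogenous Xenopus AR-Gal4 fusion and GAL4-driven reporters; chemical exposure 24 hours, activity scored upward against DMSO controls.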

Values joined by “and” are separate entries in the source; they are usually repeats but may differ in a detail not shown here. Equal entries are not always repeated. Inconclusive results are not listed. A structure can be active in one record and inactive in another. Active and inactive are the calls of the source. The calls were made as follows: active = hit-call score of the fitted dose curve at least 0.9, where 1 is the maximum; inconclusive = response in the unintended direction; inactive = score below 0.9.

Chain of zebrafish Estrogen Receptor (ER1), esr1 (gene 259252) (P57717 whole entry, looked up, the tested form may be a part): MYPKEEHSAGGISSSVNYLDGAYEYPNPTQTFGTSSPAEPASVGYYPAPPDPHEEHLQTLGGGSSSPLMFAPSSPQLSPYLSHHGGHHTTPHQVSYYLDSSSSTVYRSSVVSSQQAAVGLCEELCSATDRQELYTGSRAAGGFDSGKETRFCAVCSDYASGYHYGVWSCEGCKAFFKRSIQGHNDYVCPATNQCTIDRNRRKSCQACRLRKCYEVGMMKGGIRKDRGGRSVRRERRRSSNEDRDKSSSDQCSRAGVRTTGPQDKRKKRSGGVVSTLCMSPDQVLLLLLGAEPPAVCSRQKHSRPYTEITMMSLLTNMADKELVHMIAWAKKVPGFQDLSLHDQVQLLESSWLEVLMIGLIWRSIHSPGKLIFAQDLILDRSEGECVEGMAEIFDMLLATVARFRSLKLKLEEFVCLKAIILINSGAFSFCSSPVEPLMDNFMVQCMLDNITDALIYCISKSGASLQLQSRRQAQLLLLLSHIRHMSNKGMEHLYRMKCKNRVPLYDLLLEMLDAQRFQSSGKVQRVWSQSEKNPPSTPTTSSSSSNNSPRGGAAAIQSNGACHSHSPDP
Chain of Estrogen receptor beta (Homo sapiens) (Q92731 whole entry, looked up, the tested form may be a part): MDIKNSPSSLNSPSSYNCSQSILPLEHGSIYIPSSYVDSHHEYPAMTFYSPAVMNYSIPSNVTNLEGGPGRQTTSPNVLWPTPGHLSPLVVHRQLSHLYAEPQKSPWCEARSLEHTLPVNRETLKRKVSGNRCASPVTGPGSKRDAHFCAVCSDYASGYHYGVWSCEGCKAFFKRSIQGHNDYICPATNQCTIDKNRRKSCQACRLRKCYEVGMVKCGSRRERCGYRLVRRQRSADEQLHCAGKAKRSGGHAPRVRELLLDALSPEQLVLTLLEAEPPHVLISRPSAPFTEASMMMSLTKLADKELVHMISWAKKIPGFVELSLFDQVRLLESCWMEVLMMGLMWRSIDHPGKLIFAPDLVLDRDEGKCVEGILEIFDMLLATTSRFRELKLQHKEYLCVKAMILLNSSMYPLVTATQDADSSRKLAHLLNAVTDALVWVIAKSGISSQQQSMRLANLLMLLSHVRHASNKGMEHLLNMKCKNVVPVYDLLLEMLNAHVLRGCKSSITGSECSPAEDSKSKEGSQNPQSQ
Chain of GAL4 Transcription Factor (Internal Marker), GAL4 (gene 855828) (P04386 whole entry, looked up, the tested form may be a part): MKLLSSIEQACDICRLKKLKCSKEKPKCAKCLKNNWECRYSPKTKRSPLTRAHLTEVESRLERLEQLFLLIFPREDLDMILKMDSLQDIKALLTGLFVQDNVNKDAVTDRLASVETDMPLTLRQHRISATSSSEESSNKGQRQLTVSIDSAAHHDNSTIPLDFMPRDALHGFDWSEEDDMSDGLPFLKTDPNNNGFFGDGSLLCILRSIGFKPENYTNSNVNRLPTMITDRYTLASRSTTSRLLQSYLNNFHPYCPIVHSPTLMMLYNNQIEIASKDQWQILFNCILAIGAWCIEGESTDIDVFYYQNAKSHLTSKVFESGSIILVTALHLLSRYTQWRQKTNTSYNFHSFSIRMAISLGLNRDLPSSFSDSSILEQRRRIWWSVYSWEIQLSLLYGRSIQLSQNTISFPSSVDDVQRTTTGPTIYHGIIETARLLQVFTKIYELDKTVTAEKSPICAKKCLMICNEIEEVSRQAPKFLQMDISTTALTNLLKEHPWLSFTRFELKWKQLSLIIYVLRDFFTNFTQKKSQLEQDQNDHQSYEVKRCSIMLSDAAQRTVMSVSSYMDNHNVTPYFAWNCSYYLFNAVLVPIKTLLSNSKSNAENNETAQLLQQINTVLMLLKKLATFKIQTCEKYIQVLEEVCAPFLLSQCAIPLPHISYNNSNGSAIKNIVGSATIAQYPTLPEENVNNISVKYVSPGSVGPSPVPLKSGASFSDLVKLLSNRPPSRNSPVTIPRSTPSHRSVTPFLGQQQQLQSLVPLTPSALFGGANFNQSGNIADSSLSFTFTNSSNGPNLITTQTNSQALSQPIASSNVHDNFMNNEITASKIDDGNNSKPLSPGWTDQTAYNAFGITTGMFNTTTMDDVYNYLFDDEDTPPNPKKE

As usually defined, the AC50 is the concentration at which the activity in the assay is half-maximal. `OCc1cccc(Oc2ccccc2)c1`: the compound was classed as inactive in experiment [1], in [4] and in experiment [5]. For the same compound, the AC50 in experiment [2] was 17.1 µM (active) and 11.5 µM (active); in experiment [3], 26.9 µM (active) and 8.78 µM (active); in [5] it was 37.7 µM (active); in experiment [6] it was 16 µM (active) and 6.22 µM (active); in experiment [7], 23.5 µM (active) and 14.7 µM (active); in [8], 27 µM (active) and 27.1 µM (active). Also, the AC50 in [9] was 46.5 µM (active) and 12.4 µM (active).
Consider `Clc1ccc(C(c2ccccc2Cl)C(Cl)Cl)cc1` (stereo not given), for which the outcome in experiment [1] was inactive. For the same compound, the AC50 is 1.29 µM (active) and 8.5 µM (active) in [2]; 3.01 µM (active) and 5.58 µM (active) in experiment [3]; 4.61 µM (active) and 12.7 µM (active) in experiment [5]; 3.1 µM (active) and 7.58 µM (active) in [6]; 2.3 µM (active) and 2.61 µM (active) in experiment [7]; 2.74 µM (active) and 4.46 µM (active) in experiment [8]. The AC50 in experiment [9] is 2.37 µM (active) and 1.97 µM (active).
Consider `BrCc1cccc(Oc2ccccc2)c1`, for which the call in experiment [1] and in experiment [5] was inactive. Also, the AC50 in [2] is 15.9 µM (active) and 18.2 µM (active); in experiment [3], 21.3 µM (active) and 7.91 µM (active); in [5] it was 100 µM (active); in experiment [6], 27.5 µM (active) and 21.5 µM (active); in experiment [7], 19.2 µM (active) and 11.9 µM (active); in experiment [8], 7.78 µM (active) and 26.9 µM (active). Also, the AC50 in experiment [9] is 34.9 µM (active) and 12.4 µM (active).
For the compound `Oc1ccc2cc(SSc3ccc4cc(O)ccc4c3)ccc2c1`, the call in [1], in experiment [2], in experiment [10], in experiment [5], in experiment [11] and in [8] was inactive. Further, the AC50 in [2] is 1.07 µM (active); in [5] it was 2.96 µM (active); in experiment [6] it was 2.29 µM (active) and 634 nM (active); in experiment [7] it was 822 nM (active); in experiment [11] it was 40.7 µM (active); in experiment [9], 2.56 µM (active) and 2.52 µM (active). For the same compound, the AC50 in experiment [12] was 26.3 µM (active).

For the origin of these results see PubChem BioAssay (EPA / NIEHS).
